Compound activity from PubChem.
BaF3 parental: parental Ba/F3 cell viability inhibition, counter-screen for JAK2V617F inhibitor project, murine pro-B, CellTiter-Glo luminescence; CellTiter-Glo ATP luminescence; inhibition, % at 5.6 µM; 1.1% of 220,000 active; AID 1486, 2009;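 active means inhibition above a per-campaign cutoff, the mean inhibition of all tested compounds plus 3 SD, cut at about 27% in these data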
aSyn 5UTR inh: MLPCN primary screen, SNCA 5' untranslated region. 0.82% of 300,000 active. inhibition, % (tested at 7.5 µM). alpha-synuclein 5'UTR reporter, inhibitor activity. AID 1813, 2009; in the data active means inhibition above about 60%;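 further: H4 neuroglioblastoma cells stably carrying SNCA 5'UTR luciferase fusion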
KLF5 inh: KLF5 expression inhibitors, primary screen, DLD-1 cells, luminescence; DLD-1 KLF5 promoter-luciferase reporter; inhibition, % at 5 µM; 0.23% of 290,000 active; AID 1700, 2009;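 active means inhibition above a per-plate limit of that plate's mean compound inhibition plus 3 SD, cut at about 60% in these data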;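 further: higher means less KLF5 promoter-driven luciferase light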
IEC-6 tox: cytotoxicity in IEC-6 intestinal epithelial cells, primary screen, cytotoxicity control for KLF5 inhibitor project, cell-based, luminescence | IEC-6 cytotoxicity, luminescence viability | inhibition, % at 5 µM | 0.78% of 290,000 active; in the data active means inhibition above about 22%
Ba/F3 V617F tox: reduced viability of JAK2V617F-dependent Ba/F3 cells, primary screen, JAK2V617F inhibitor project, cell-based, Ba/F3 EpoR-JAK2V617F, luminescence | ATP luminescence | 1.1% of 220,000 active | AID 1446, 2008 | inhibition, % at 5.6 µM;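 active means inhibition above the campaign mean plus 3 SD over all tested compounds, cut at about 24% in these data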;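 further: cytokine-independent growth of Ba/F3 cells driven by EpoR plus mutant JAK2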
APP 5UTR inh: inhibitors of APP translation via 5'UTR reporter, primary screen, APP 5'UTR luciferase, SH-SY5Y cells; inhibition, % at 2 µM; AID 1285, 2008; 0.82% of 190,000 active; SH-SY5Y APP 5'UTR-luciferase reporter, luminescence;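 active means inhibition above a set limit, derived from the sample mean plus 3 SD, cut at about 45% in these data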
BaF3 tox 2: parental Ba/F3 cell viability inhibition, counter-screen for JAK2V617F inhibitor project, murine pro-B, CellTiter-Glo luminescence | shares compounds with Ba/F3 V617F tox | AID 1520, 2009 | cells kept alive by added IL-3 | inhibition, % at 5.6 µM | 31% of 580 active;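 active means cell growth inhibition above the hit limit set in the earlier mutant JAK2 cell screen, cut at about 27% in these data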
JAK2V617F confrm: viability loss in Ba/F3 EpoR-JAK2V617F cells, confirmation, JAK2V617F inhibitor project, cell-based, luminescence, triplicate. 66% of 580 active. inhibition, % at 5.6 µM. CellTiter-Glo luminescence. shares compounds with Ba/F3 V617F tox;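 active means mean inhibition above the hit cutoff derived in the earlier primary screen, cut at about 25% in these data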;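 further: higher means lower luminescence from reduced cell ATP and viability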
Each line names hits and unclear results; the compound was inactive in the other large screens (follow-up assays come after a bar, where shown). Most compounds without a hit are left out; they make up all but 2.2% or so of the library.

O=C(Nc1cccc(NC(=O)c2cccs2)c1)c1ccc([N+](=O)[O-])o1	IEC-6 tox 64, Ba/F3 V617F tox 39 (no result: APP 5UTR inh) | BaF3 tox 2 inactive | JAK2V617F confrm 72
O=C(c1csc2ccccc12)N1CCCCCC1	Ba/F3 V617F tox 28 | BaF3 tox 2 inactive | JAK2V617F confrm 36
Cc1cc(C)nc(/N=C(\N)Nc2ccc(OCc3ccccc3)cc2)n1	Ba/F3 V617F tox 34 | BaF3 tox 2 inactive | JAK2V617F confrm 39
COc1ccc(CNC(=O)COC(=O)CCOc2ccccc2)cc1	none
O=C1OC(/C(=C\Nc2cc(Cl)ccc2O)[N+](=O)[O-])c2ccccc21 (configuration not stated)	Ba/F3 V617F tox 46 | BaF3 tox 2 inactive | JAK2V617F confrm 56
Cc1c(C(=O)OCC(C)C)[nH]c2c1C(=O)CC(c1cccs1)C2 (configuration not stated)	Ba/F3 V617F tox 24, APP 5UTR inh 59 | BaF3 tox 2 59 | JAK2V617F confrm 88
O=C(O)c1ccccc1Nc1cc(Cl)c2nonc2c1[N+](=O)[O-]	none (no result: BaF3 parental, Ba/F3 V617F tox, APP 5UTR inh)
Cc1cccc(C2c3[nH]c4ccccc4c3CCN2Cc2ccc(C)s2)n1 (configuration not stated)	Ba/F3 V617F tox 27 | BaF3 tox 2 inactive | JAK2V617F confrm inactive
Cc1nn(Cc2ccc(Cl)cc2Cl)c(C)c1NC(=O)CCl	Ba/F3 V617F tox 30 | BaF3 tox 2 inactive | JAK2V617F confrm 64
COCc1[nH][nH]c(=O)c1C=Nc1ccc(C(F)(F)F)cc1	none
Cc1cc(C)nc(N2CCN(c3ncnc4c3cnn4Cc3ccc(Cl)cc3Cl)CC2)n1	none (no result: BaF3 parental, KLF5 inh, IEC-6 tox, Ba/F3 V617F tox, APP 5UTR inh)
CCCn1c(CN(C)Cc2ccccc2)nc2c1c(=O)n(C)c(=O)n2C	Ba/F3 V617F tox 35 | BaF3 tox 2 inactive | JAK2V617F confrm 58
Cc1ccc(C)n1Cc1ccccc1Cl	none
COc1ccc(-c2cnnc(N/N=C/c3ccc(O)c(O)c3)n2)cc1	Ba/F3 V617F tox 47 | BaF3 tox 2 83 | JAK2V617F confrm 100
COc1cccc(/C=N/NC(=O)c2c(C)nc3ccc(Br)cn23)c1O	aSyn 5UTR inh 71, Ba/F3 V617F tox 24, APP 5UTR inh 61 | BaF3 tox 2 62 | JAK2V617F confrm 66
C/C(=N\NC(=O)CCCNc1ccccc1)c1ccncc1	none
COc1cc2ncnc(NCc3ccc(C)o3)c2cc1OC	none
COCC(C)NC(=O)NC(=O)c1ccc(Cl)cc1 (configuration not stated)	none
Cc1ccc(C(=O)Nc2ccc(Cl)cn2)cc1	none
CC(=NCCc1c(C)[nH]c2ccc(OC(F)(F)F)cc12)C1=C(O)CC(c2ccccc2)CC1=O (configuration not stated)	none
C[C@H](NC(=O)c1[nH]cnc1C(=O)Nc1ccc(Cl)cc1)C(=O)OC(C)(C)C	none (no result: BaF3 parental, KLF5 inh, IEC-6 tox, Ba/F3 V617F tox, APP 5UTR inh)
COc1ccc(S(=O)(=O)c2ccc(OC)cc2)cc1	none
CC(C)c1cc(C(=O)N2CCCC(CCC(=O)N3CCN(c4ccccn4)CC3)C2)no1 (configuration not stated)	Ba/F3 V617F tox 32 (no result: APP 5UTR inh) | BaF3 tox 2 inactive | JAK2V617F confrm inactive
Cc1ccc(CC(=O)NCc2cccnc2)cc1	Ba/F3 V617F tox 58 | BaF3 tox 2 inactive | JAK2V617F confrm inactive
Cc1cc(C)cc(NC(=O)CSc2nnc(CN3CCOCC3)n2C)c1	Ba/F3 V617F tox 95 | BaF3 tox 2 inactive | JAK2V617F confrm inactive
COc1ccc(C(=O)Nc2ccccc2C(=O)Nc2cc(C)ccn2)cc1	none (no result: BaF3 parental, Ba/F3 V617F tox, APP 5UTR inh)
COc1cccc(CC(=O)NNC(=O)c2ccc3c(c2)OCO3)c1	none (no result: BaF3 parental, Ba/F3 V617F tox, APP 5UTR inh)
C1=CC2CCC1ON2c1ccccc1 (configuration not stated)	none
COc1ccc(OC)c(NS(=O)(=O)c2ccc(SC)cc2)c1	Ba/F3 V617F tox 30 | BaF3 tox 2 inactive | JAK2V617F confrm 70
CCCC1COC(Cn2cncn2)(c2ccc(C)cc2)O1 (configuration not stated)	none
Cc1ccc(S(=O)(=O)NC(c2ccccc2)C(C)C(=O)n2nc(C)cc2C)cc1 (configuration not stated)	Ba/F3 V617F tox 64 | BaF3 tox 2 inactive | JAK2V617F confrm inactive
c1ccc(CCNc2nnnn2-c2ccccc2)cc1	none
CN(c1ccccc1)S(=O)(=O)c1cccc(C(=O)NCCc2ccc(O)c(O)c2)c1	Ba/F3 V617F tox 32 | BaF3 tox 2 inactive | JAK2V617F confrm 67
CCOC(=O)c1cc(C(C)(C)C)nc(SC)c1C#N	none (no result: APP 5UTR inh)
Cn1cc(C(=O)N/N=C/C(Br)=C\c2ccccc2)ccc1=O	none
CCCn1c(SCC(=O)NC2CCCc3ccccc32)n[nH]c1=O (configuration not stated)	Ba/F3 V617F tox 57 | BaF3 tox 2 inactive | JAK2V617F confrm inactive
CCCC(=O)N(C1CC(C)C(C#N)(C#N)C1(C#N)C#N)N(C)C (configuration not stated)	Ba/F3 V617F tox 46 (no result: APP 5UTR inh) | BaF3 tox 2 inactive | JAK2V617F confrm 62
c1ccc(-c2nnsc2-c2ncc[nH]2)cc1	none
CCOc1ccc(N2CC(O)(c3cccs3)[N+]3=C2CCCC3)cc1 (configuration not stated)	Ba/F3 V617F tox 23 | BaF3 tox 2 31 | JAK2V617F confrm 46
CC1=CC(C)C2(CO)COC(c3ccccc3O)C1C2C (configuration not stated)	Ba/F3 V617F tox 58 | BaF3 tox 2 inactive | JAK2V617F confrm inactive
C=CCN=c1scc(C)n1/N=C/c1ccc(O)c(O)c1	Ba/F3 V617F tox 62 | BaF3 tox 2 37 | JAK2V617F confrm 86
C=CC[n+]1c(-c2ccc(Cl)cc2Cl)csc1Nc1c(C)n(C)n(-c2ccccc2)c1=O	none
Cc1ccc2c(c1)S/C(=C\c1cccc[n+]1C)N2CCO	none (no result: BaF3 parental, Ba/F3 V617F tox, APP 5UTR inh)
CC(C)(C)c1ccc(OCc2ccc(C(=O)N/N=C/c3ccc(O)c(O)c3)cc2)cc1	Ba/F3 V617F tox 101 | BaF3 tox 2 81 | JAK2V617F confrm 99
